FLuc counter: inhibits or activates purified firefly luciferase, miR-21 counter-screen; Potency, µM (highest dose often 57.5 µM), inactives show top-dose activity change, negative = inhibition, most hits filed as inhibitors; 6.9% of 360,000 active; purified FLuc, Km substrates, luminescence inhibition; P08659;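 further: plate controls were vehicle for no effect and reference inhibitor for full effect; nearly all actives have a fitted effect of over 55% in size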
Target sequence (P08659 whole entry, looked up): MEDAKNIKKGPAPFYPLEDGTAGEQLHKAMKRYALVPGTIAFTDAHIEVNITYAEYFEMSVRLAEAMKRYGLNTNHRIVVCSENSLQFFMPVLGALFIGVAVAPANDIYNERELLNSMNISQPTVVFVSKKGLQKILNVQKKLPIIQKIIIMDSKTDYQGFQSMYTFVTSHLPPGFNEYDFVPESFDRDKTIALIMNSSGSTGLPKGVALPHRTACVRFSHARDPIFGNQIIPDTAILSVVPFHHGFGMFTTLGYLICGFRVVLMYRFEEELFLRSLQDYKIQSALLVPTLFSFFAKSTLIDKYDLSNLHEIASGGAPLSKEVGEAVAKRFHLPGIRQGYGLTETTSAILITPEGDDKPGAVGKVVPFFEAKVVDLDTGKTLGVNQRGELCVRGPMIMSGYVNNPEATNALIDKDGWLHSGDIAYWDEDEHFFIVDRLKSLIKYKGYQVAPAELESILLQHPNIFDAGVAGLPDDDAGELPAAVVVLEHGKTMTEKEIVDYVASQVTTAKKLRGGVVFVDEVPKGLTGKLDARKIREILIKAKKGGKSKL
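Purified P. pyralis luciferase, 10 nM final, with Km-level 10 uM D-luciferin and 10 uM ATP in 50 mM Tris acetate pH 7.5, 10 mM Mg acetate, 0.01% Tween-20, 0.05% BSA; 6-point qHTS titration about 60 µM downward; luminescence read.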
Luc counter: Kinase-Glo luciferase inhibition (counter-screen); Q27757; Kinase-Glo luciferase, ATP luminescence, 8 min; Potency, µM (titrated, usually from 38.3 µM), for inactives: at the highest dose activity change, negative = inhibition, usual class: inhibitors; 0.28% of 200,000 active; further: on the % scale 0 is the no-effect control and ±100 the full control effect; nearly all actives have a fitted effect of over 60% in size
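Light output from Kinase-Glo luciferase with luciferin and 10 uM ATP in 50 mM imidazole pH 7.2, KCl, MgCl2, Tween 20, BSA; compound pin-delivered, 8-min ambient incubation, then luminescence read.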
NPC1 promoter act: NPC1 promoter activation; Huh7 NPC1 promoter luciferase reporter, 24 h; Potency, µM (doses to about 9.22 µM), inactives show at the top dose activation, usual class: activators; 2.4% of 320,000 active; AID 485313; further: % of control where 0% means no effect; nearly all actives have a fitted effect of over 60% in size
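Stably transfected Huh7 (NPC1 promoter→luciferase), 1500 cells/well in Opti-MEM + 10% FBS, 2 h settle, then compound 24 h at 37 °C. Luminescence after 10 min with Amplite reagent.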
SMN2 splice up: enhancers of SMN2 splice variant expression; Potency, µM (highest dose often 46.1 µM), without a hit: at the highest dose activity change, positive = activation, actives largely listed as activators; 2.8% of 210,000 active; HEK293 SMN2-luciferase splicing reporter, luminescence, 30-36 h; further: % of control where 0% means no effect; nearly all actives have a fitted effect of over 55% in size
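HEK293 cells carry an SMN2 minigene-luciferase reporter in which exon 7 inclusion puts luciferase in frame. Cells were seeded at 2000 cells/well, attached for 10-12 hours, then exposed to compounds for 30-36 hours at 37C before ONE-Glo luminescence.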
Rab9 promoter act: activators of Rab9 promoter; Potency, µM (titrated, usually from 9.22 µM), for inactives: at the highest dose activation, negative = inhibition, usual class: activators; 2.8% of 320,000 active; Huh7 Rab9 promoter-luciferase reporter, luminescence, 24 h; AID 485297; further: % of control where 0% means no effect; nearly all actives have a fitted effect of over 60% in size
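Huh7 cells stably carrying Rab9 promoter–luciferase reporter, plated 1500 cells/well, compound added after 2 h and incubated 24 h at 37 °C; luciferase luminescence then read after 10 min with detection reagent.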
Numbers without * were called inactive; [ ] = remark or other dose. The list is not random: actives were taken first. Their share in the collection is about 7.3%. The call rests on the fitted dose curve; in most records, active means well fitted curve in the direction sought with a large enough effect; inconclusive means small, poorly fitted or top-dose-only effect, or another doubt; inactive means no such curve, though single readings can be large; an effect the other way counts as inactive or inconclusive. Potency means the concentration at half of the fitted maximal effect.

Screening N#C/C(=C\c1ccccc1Cl)C(=O)Nc1ccccn1 returned FLuc counter 19µM*, NPC1 promoter act 1.7% and Rab9 promoter act 0.9%.
For O=C(NC1CCCCC1)c1ccc(-c2ccccc2[N+](=O)[O-])o1 the results were FLuc counter 3.79µM*, NPC1 promoter act 0.708µM* and Rab9 promoter act 1.41µM*.
Screening O=C(N/N=C/c1cccc(OC2CSC2)c1)c1ccccc1O returned FLuc counter 6.75µM*, Luc counter -3.4%, NPC1 promoter act 9.6%, SMN2 splice up 9.2% and Rab9 promoter act 11.5%.
`Cc1ccc(-c2nc3ncccc3o2)cc1N` gave FLuc counter 15.1µM*, NPC1 promoter act 3.98µM* and Rab9 promoter act 3.55µM*.
Screening Cc1cc(C)cc(Nc2ncnc3c2nc2n3CCCC2)c1 returned FLuc counter -12.6%.
CCCN1CCN(CCNC(=O)Nc2cc(OC)cc(OC)c2)CC1 was read as FLuc counter -1.6% and SMN2 splice up 6.4%.
`O=C(c1ccc2c(c1)N(Cc1ccc(Cl)cc1)C(=O)c1ccccc1S2=O)N1CCOCC1` (stereo not drawn) gave FLuc counter -3.9% and SMN2 splice up -17.7%.
`Cc1ccc(Nc2ncccc2C(N)=O)cc1[N+](=O)[O-]` gave FLuc counter 12µM*, Luc counter -0.9%, NPC1 promoter act inconclusive, SMN2 splice up 14.1µM* and Rab9 promoter act 3.55µM*.
`O=C(c1cc(-c2ccc(Cl)cc2)on1)N1CCN(c2ccc(F)cc2)CC1` gave FLuc counter -1.6%, NPC1 promoter act -0.2% and Rab9 promoter act -1.0%.
For CCOc1ccc2nc(N(Cc3cccnc3)C(=O)c3ccco3)sc2c1 the results were FLuc counter 16.9µM*.
Screening CC(C)(C)C(=O)Nc1ccc(-c2nc3ccc(NC(=O)C(C)(C)C)cc3[nH]2)cc1 returned FLuc counter 1.9µM* and SMN2 splice up inconclusive.
Cc1cc(/C=C(\C#N)C(=O)O)c(C)n1C1CC1 was read as FLuc counter inconclusive, Luc counter -0.5%, NPC1 promoter act -1.0%, SMN2 splice up -11.6% and Rab9 promoter act 2.2%.
O=C(c1cc(-c2cccc(Cl)c2)on1)N1CCCC1 was read as FLuc counter 13.5µM*, NPC1 promoter act 3.98µM* and Rab9 promoter act 2.82µM*.
Screening Clc1ccc(/C=N/Nc2nnc(-c3ncc[nH]3)c3ccccc23)cc1 returned FLuc counter 0.849µM*, Luc counter -8.0%, NPC1 promoter act 4.47µM*, SMN2 splice up inconclusive and Rab9 promoter act 2.82µM*.
Cc1ccc(C(=O)Nc2cnc3ccccc3c2)cc1 was read as FLuc counter 0.0757µM*, Luc counter inconclusive, NPC1 promoter act inconclusive and Rab9 promoter act inconclusive.
Screening CCOc1cc(CNc2ccc(N3CCCC3)cc2)cc(Cl)c1OC returned FLuc counter 26.9µM*, Luc counter -4.2%, NPC1 promoter act 12.6%, SMN2 splice up -3.4% and Rab9 promoter act 19.5%.
For COc1ccc(OC(=O)c2ccc3nsnc3c2)cc1 the results were FLuc counter 7.57µM*, Luc counter -9.2%, NPC1 promoter act 2.0%, SMN2 splice up 0.6% and Rab9 promoter act -0.8%.
Screening CCC(C)c1ccc(OCC(=O)Nc2ccc(-c3nc4ncccc4o3)cc2)cc1 (stereo not drawn) returned FLuc counter 0.4% and SMN2 splice up 8.9%.
For O=C(NCc1ccco1)c1ccccc1-c1nc(-c2ccccc2)no1 the results were FLuc counter 26.9µM*, Luc counter -2.8%, NPC1 promoter act 1.1%, SMN2 splice up 6.9% and Rab9 promoter act 0.2%.
For NC(N)=Nc1nc(CCN2C(=O)c3ccccc3C2=O)cs1 the results were FLuc counter -9.9%, Luc counter -4.7%, NPC1 promoter act -3.3%, SMN2 splice up 31.6µM* and Rab9 promoter act 0.4%.
`Cc1ccc(C(CC(=O)Nc2ccc(C)cc2C)N2Cc3ccccc3C2=O)cc1` (stereo not drawn) gave FLuc counter -11.3%.

Source: PubChem BioAssay (National Center for Advancing Translational Sciences (NCATS))
